Shown are actives, neighbours in structure and some others; about 0.93% of the full set was active somewhere.
LAP4 TOR yeast: modulators of LAP4-GFP expression in yeast, primary screen, S. cerevisiae, multiplex flow cytometry, MLPCN library. 3 h; median GFP as percent of DMSO wells. GFP response vs DMSO, % at 10 µM. 0.34% of 320,000 active. AID 2023, 2009;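 active = GFP response vs DMSO above a set limit, about the screen mean plus 3 SD, cut at about 150% in these data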
CIT2-GFP yeast: modulators of CIT2-GFP expression in yeast, primary screen, S. cerevisiae, GFP fusion, multiplex flow cytometry, MLPCN library. GFP response vs DMSO, % at 10 µM. 0.065% of 320,000 active. AID 2029, 2009. S. cerevisiae CIT2-GFP strain, 3 h; 100 means same as DMSO wells;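 active = GFP response relative to DMSO above a set limit, near the screen mean plus 3 SD, cut at about 150% in these data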;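 also: ratio of well median GFP fluorescence to mean of DMSO wells on the plate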
MEP2 TOR yeast: modulators of MEP2-GFP levels in yeast, primary screen, S. cerevisiae, multiplex flow cytometry, MLPCN library | S. cerevisiae MEP2-GFP strain, 3 h; 100% = DMSO control level | GFP response vs DMSO, % at 10 µM | 0.51% of 330,000 active | AID 2016, 2009;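 active = GFP response versus DMSO above a set limit, roughly screen mean plus 3 SD, cut at about 180% in these data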;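 also: median GFP fluorescence of the barcode-gated MEP2-GFP cells per well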
AGP1-GFP MLPCN: modulators of AGP1-GFP expression in yeast TOR pathway, primary screen, cell-based, multiplex flow cytometry, S. cerevisiae, MLPCN library | GFP response vs DMSO, % at 10 µM | 3 h; GFP as percent of DMSO wells | AID 2066, 2009 | 0.02% of 320,000 active;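 active = GFP response relative to DMSO above a set limit, near screen average plus 3 SD, cut at about 150% in these data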;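 also: median GFP channel fluorescence of the gated AGP1 strain per well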
RPL19A TOR yeast: RPL19A-GFP expression modulators in yeast, primary screen, cell-based, S. cerevisiae, multiplex flow cytometry, MLPCN | percent response vs DMSO, % at 10 µM | S. cerevisiae RPL19A-GFP strain, 3 h; hits give low values | 0.3% of 330,000 active;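 active = percent response vs DMSO below 50%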;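 also: median channel GFP fluorescence of the barcoded RPL19A-GFP strain; ratio of sample median GFP to plate DMSO average so 100% = DMSO; lower means less RPL19A-GFP as with rapamycin TOR inhibition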
LAP4-GFP pick2: LAP4-GFP expression modulators in yeast, confirmation, cell-based, second cherry pick, flow cytometry; shares compounds with LAP4 TOR yeast; S. cerevisiae LAP4-GFP strain, 3 h; GFP response vs DMSO, % at 10 µM; 20% of 590 active; AID 2621, 2010;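 active = GFP signal as percent of the solvent control above about 150%, meaning raised reporter expression, limit read from the data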;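 also: ratio of well median GFP fluorescence to plate DMSO mean so 100% = DMSO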
MEP2 cherry2: modulators of MEP2-GFP levels in yeast, confirmation, S. cerevisiae, flow cytometry GFP, second cherry picks; S. cerevisiae MEP2-GFP strain, 3 h; shares compounds with LAP4 TOR yeast; GFP response vs DMSO, % at 10 µM; 10% of 590 active;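 active = GFP signal above 150% of the solvent control wells, that is a rise of more than half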;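 also: median channel GFP fluorescence of all gated yeast cells per well; ratio of median GFP to plate DMSO average so 100% = DMSO level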
RPL19A-GFP pick2: RPL19A-GFP modulators in TOR pathway yeast, confirmation, cell-based, S. cerevisiae, flow cytometry, second cherry pick; shares compounds with LAP4 TOR yeast; 3% of 590 active; S. cerevisiae RPL19A-GFP strain, 3 h; hits give low values; 100% means same as DMSO wells; GFP response vs DMSO, % at 10 µM;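 active = under 65% GFP response relative to DMSO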;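 also: median GFP channel fluorescence per well over the all cells gate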
CIT2 GFP CP2: modulators of CIT2-GFP expression in yeast, confirmation, flow cytometry, second cherry pick, single plex. shares compounds with LAP4 TOR yeast. S. cerevisiae CIT2-GFP strain, 3 h; DMSO control wells read 100%. GFP response vs DMSO, % at 10 µM. 8% of 590 active. AID 2624, 2010;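 active = GFP response vs DMSO above about 150%, limit read from the data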;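 also: median green fluorescence per well over all gated yeast cells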
AGP1 GFP CP2: AGP1-GFP expression modulators, hit retest, confirmation, cell-based, flow cytometry, S. cerevisiae, cherry pick set 2; shares compounds with LAP4 TOR yeast; AID 2643, 2010; S. cerevisiae AGP1-GFP strain, 3 h; percent response vs DMSO, % at 10 µM; 590 tested, under 10 active;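 active = over 150 percent of DMSO response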;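 also: median GFP channel fluorescence over all cells without mother daughter split; sample median GFP divided by mean DMSO control so 100% equals DMSO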
Yeast autofluor: compound autofluorescence in yeast s288c, dose response, artefact control for yeast TOR pathway GFP screen, s288c strain; fluorescence change (kMESF span) at 33 µM; shares compounds with LAP4 TOR yeast; S. cerevisiae s288c, 520 nm autofluorescence, flow cytometry, 3 h; hits give high values; zero means same as solvent-only cells; 610 tested, under 10 active;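 active = fluorescence span over the dose series, or activity score, above about 33, limit read from the data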
Yeast autofl DR: autofluorescence of compounds in yeast s288c, dose response, artefact control for yeast TOR pathway GFP screen, primary hits, KU SAR, s288c parental; shares compounds with LAP4 TOR yeast; S. cerevisiae s288c parental, compound autofluorescence, flow cytometry, 3 h; fluorescence change (span) at 33 µM; 110 tested, under 10 active;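 active = fluorescence change span, or the activity score built from it, above 25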
TORC1 bypass: wild-type yeast growth inhibition sparing TORC1 bypass cells, mechanism study for yeast TOR pathway GFP screen, BY4741 wild type, TORC1 bypass strain; S. cerevisiae BY4741 spot growth rating, 48-72 h; hits give low values; 120 tested, under 10 active; growth rating (0-3) at 30 µM; shares compounds with LAP4 TOR yeast;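 active = growth rating at most 1 for wild type yeast while the TORC1 bypass strain still grows fully, rated 3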
Starred values were filed as active, the others as inactive; ? = inconclusive; . = no result shown.

SMILES | LAP4 TOR yeast | CIT2-GFP yeast | MEP2 TOR yeast | AGP1-GFP MLPCN | RPL19A TOR yeast | LAP4-GFP pick2 | MEP2 cherry2 | RPL19A-GFP pick2 | CIT2 GFP CP2 | AGP1 GFP CP2 | others
COc1cc(/C=N/NC(=O)CNS(=O)(=O)c2ccc(C)cc2)cc(OC)c1OC | 98.6 | ? | 120.6 | 92.7 | 60.9 | . | . | . | . | .
CC(=O)N(\C=C/C=C/C=C1\Sc2ccccc2C1=O)c1ccccc1 | 166.6* | 200.4* | 283.1* | 105.2 | 113.0 | . | . | . | . | . | Yeast autofluor=9.97
Cc1scc(-c2n[nH]c(=S)n2C(C)c2ccccc2)c1C (stereo unspecified) | 86.3 | 104.3 | 101.9 | 98.4 | 104.5 | . | . | . | . | .
COc1ccc(-c2cc(C(F)(F)F)nc(S(C)(=O)=O)n2)cc1 | 154.7* | 83.5 | 146.4 | 113.9 | 96.9 | . | . | . | . | . | Yeast autofluor=0.62
C#CCOc1ccc(/C=N/O)cc1Cl | 102.5 | 94.7 | 110.0 | 96.5 | 105.5 | . | . | . | . | .
CN(Cc1ccccc1)C(=O)CCC1CCN(C(=O)c2ccccc2C(F)(F)F)CC1 | 99.1 | 156.7* | 114.4 | 106.2 | 97.2 | 99.0 | 101.5 | 101.3 | 109.7 | 103.5
O=C(C#Cc1cccc([N+](=O)[O-])c1)c1ccccc1 | 171.3* | 82.2 | 103.3 | 92.7 | 88.3 | . | . | . | . | . | Yeast autofluor=0.71
CC(C)N1C(=O)S/C(=C/c2ccc3c(c2)n(C)c(=O)n3C)C1=O | 93.8 | 95.4 | 86.4 | 95.6 | 98.6 | . | . | . | . | .
COC(=O)CCS(=O)(=O)c1nc(-c2ccccc2)cc(C(F)(F)F)n1 | 155.7* | 102.0 | 183.4* | 148.8 | 101.3 | . | . | . | . | . | Yeast autofluor=1.02;Yeast autofl DR=0.08;TORC1 bypass=3
O=C(/C=C/c1ccccc1Cl)c1ccc(O)cc1 | . | 84.8 | 101.3 | 97.7 | 99.2 | . | . | . | . | .
O=C(Sc1cccc2cccnc12)c1ccccc1Br | 166.0* | 89.0 | 104.8 | 82.5 | 93.9 | . | . | . | . | . | Yeast autofluor=0.21
COc1ccc(N(C(=O)Cc2cccs2)C(C(=O)NC2CCCC2)c2ccncc2)cc1OC (stereo unspecified) | 95.5 | 101.3 | 102.9 | 100.9 | 102.2 | . | . | . | . | .
Cc1ccc(C(c2cc(Cl)c3cccnc3c2O)N2CCN(C)CC2)cc1 (stereo unspecified) | 226.6* | 87.9 | 100.3 | 67.4 | 74.9 | . | . | . | . | . | Yeast autofluor=5.34;Yeast autofl DR=2.76;TORC1 bypass=3
N#CC(C#N)=c1ccc2c(c1)N1C3=C(CCCC3)CC3CCCCC31N=2 (stereo unspecified) | 108.4 | 107.4 | 110.7 | 104.5 | 102.3 | . | . | . | . | .
O=[N+]([O-])c1ccc(N=Nc2c(Cl)cc(O)cc2Cl)cc1 | 278.3* | 83.8 | 106.8 | 81.1 | 95.9 | . | . | . | . | . | Yeast autofluor=0.82
CC(C)(C)C1(C)OC(C(N)=O)C(C(N)=O)O1 (stereo unspecified) | 89.2 | 83.6 | 88.8 | 91.7 | 94.5 | . | . | . | . | .
O=c1c2cc(Br)ccc2nc(-c2ccc([N+](=O)[O-])cc2)n1O | 120.7 | 69.3 | 87.6 | 68.2 | 64.9 | 148.3 | 169.4* | 51.4* | 121.0 | 80.5 | Yeast autofluor=0.2
CC(C)=CC(=O)Nc1ccc(OCc2ccccc2)cc1 | 102.9 | 94.2 | 95.7 | 92.7 | 104.3 | . | . | . | . | .
O=C(CSc1cccc[n+]1[O-])N1CCCCCC1 | 90.3 | 96.5 | 99.2 | 91.3 | 102.8 | . | . | . | . | .
O/C=c1\ccc2cccc3nc(C(F)(F)F)nc1c23 | 172.7* | 241.6* | 233.1* | 103.6 | 115.4 | . | . | . | . | . | Yeast autofluor=8.36
O=C1OCCN1C(=O)[C@H]1[C@H](c2ccc(F)cc2)C(c2ccc(F)cc2)=NN1c1ccccc1 | 109.3 | 71.4 | 92.5 | 82.8 | 106.2 | . | . | . | . | .
CCOC(=O)C1(C)/C(=N/Nc2ccc(Cl)cc2)C(=O)C(=O)N1c1ccccc1 (stereo unspecified) | 96.6 | 100.2 | 102.6 | 102.2 | 100.6 | . | . | . | . | .
Cc1ccc(S(=O)(=O)CC(=O)Nc2ccc(S(=O)(=O)Nc3ccccn3)cc2)cc1 | 105.3 | 85.2 | 81.8 | 91.9 | 85.7 | . | . | . | . | .
Nc1cc(Oc2cccc(Cl)c2)nc(NCc2ccccc2)n1 | . | . | . | . | . | . | . | . | . | . | Yeast autofl DR=0;TORC1 bypass=0
N/C(=N\OC(=O)c1cc(Br)ccc1Cl)c1ccccn1 | 207.8* | 116.6 | 104.5 | 89.7 | 89.4 | . | . | . | . | . | Yeast autofluor=1.2
SMILES | LAP4 TOR yeast | CIT2-GFP yeast | MEP2 TOR yeast | AGP1-GFP MLPCN | RPL19A TOR yeast | LAP4-GFP pick2 | MEP2 cherry2 | RPL19A-GFP pick2 | CIT2 GFP CP2 | AGP1 GFP CP2 | others
Cc1nn(C)c(C)c1C1C(C#N)=C(N)Oc2n[nH]c(C)c21 (stereo unspecified) | 96.3 | 98.8 | 98.8 | 101.0 | 103.0 | . | . | . | . | .
CCOc1ccc(NC2=C(Cl)C(=O)N(Cc3ccccc3)C2=O)cc1 | 99.2 | 89.3 | 97.3 | 95.0 | 93.7 | . | . | . | . | . | Yeast autofluor=0.2
CCCN1CCN(CC(=O)Nc2cc(OCC)ccc2OCC)CC1 | 93.8 | 98.5 | 105.8 | 106.0 | 102.1 | . | . | . | . | .
CCCCNC(=O)C1CC(=O)N(CCc2ccccc2)C1 (stereo unspecified) | 105.5 | 103.0 | 98.8 | 104.6 | 97.7 | . | . | . | . | .
N#Cc1c(NC2CCCCC2)nc(-c2ccco2)c2c1CCCC2 | 104.5 | 64.1 | 96.5 | 17.6 | 94.5 | . | . | . | . | .
Cc1c(NC2=C(Cl)C(=O)N(c3ccccc3Cl)C2=O)c(=O)n(-c2ccccc2)n1C | 90.5 | 106.8 | 100.8 | 105.1 | 102.9 | . | . | . | . | . | Yeast autofluor=0.1
Cc1cc(C)c(S(=O)(=O)N2CCN(C(=O)C(C)Cn3nc(C)nc3C)CC2)c(C)c1 (stereo unspecified) | 100.3 | 102.1 | 106.7 | 102.2 | 105.4 | . | . | . | . | .

Bioassay records deposited in PubChem by NMMLSC.
